This is a sample that favours compounds with a hit; in the whole collection about 2.2% have one here.
C2C12 statin = suppression of simvastatin myotoxicity. C2C12 myotubes + simvastatin, ATP luminescence, 48 h; scaled: DMSO 0, geranylgeraniol control 100. rescue of ATP level, % at 7.49 µM. actives 0.78% (n = 330,000). AID 602340;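 active = mean ATP rescue above about 67%, or every replicate alone reaching that limit, limit read from the data, passing the limit was not always enough; inconclusive = no clear call, values can overlap the other calls; inactive = mean under the limit and some replicate under it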;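 also: myotubes were challenged with 10 µM simvastatin during compound exposure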
PvdQ acylase = blocks Pseudomonas aeruginosa PvdQ acylase activity | purified PvdQ acylase, fluorescence plate reader | AID 488965 | inhibition, % at 10 µM | actives 0.063% (n = 340,000); in the data active = inhibition above about 30%, passing the limit was not always enough; inconclusive = no clear call, values can overlap the other calls;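 also: 0% = vehicle neutral wells and 100% = reference inhibitor wells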
PGC1a acetyl inh = modulators of PGC1a acetylation; U2OS PGC1a acetylation, AlphaScreen anti-acetyl-lysine; with virally co-expressed GCN5 acetyltransferase; inhibition, % at 15.6 µM; actives 0.17% (n = 350,000); AID 651687;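 active = every replicate shows inhibition of at least 40%; inconclusive = mean inhibition at least 40% but some replicate below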;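 also: 0% = neutral control wells and 100% = positive control wells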
miR122 inh = inhibitors of miR-122 in Huh7 cells. Huh7 miR-122 Renilla luciferase sensor, 48 h; neutral wells = 0, positive control = 100. activation (reporter increase), % at 12.5 µM. actives 0.3% (n = 340,000). AID 602342;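 active = mean replicate activation score at least 90 and every replicate individually at or above 90; inconclusive = only one of the two criteria met; inactive = neither criterion met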;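 also: higher luciferase means less miR-122 activity so hits act as miR-122 inhibitors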
DENV2 CPE rescue = DENV2-induced cell death inhibition; DENV2-infected cells, cytopathic effect rescue, plate reader; CPE inhibition, % at 9.99 µM; actives 1.7% (n = 350,000); in the data active = CPE inhibition above about 20%, passing the limit was not always enough; inconclusive = no clear call, values can overlap the other calls; tested in BHK-21 cells;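 also: 0% = median of neutral control wells and 100% = median of positive control wells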
Active calls of the source: *; u = inconclusive; x = no result given; ! = not active in a repeat; [ ] = another dose, or the depositor's remark.

SMILES	C2C12 statin	PvdQ acylase	PGC1a acetyl inh	miR122 inh	DENV2 CPE rescue
CC(OC(=O)/C=C/c1cccc(Cl)c1)C(=O)NC1CCCCC1C (centres undefined)	0	-10	x	-5	91*
COc1ccc(OCC(O)CN2C(=O)NC(C)(C)C2=O)cc1 (centres undefined)	121*	-17	4	4	x
CCOC(=O)C1=C[C@@H](CC)N(S(=O)(=O)c2ccc([N+](=O)[O-])cc2)[C@H]1c1ccccc1	8	x	-7	-7	42*
CCCNC(=O)N1CC2(CN(Cc3cccc(OC)c3)C2)c2c(n(C)c3cc(OC)ccc23)[C@H]1CO	x	x	5	x	-7
CC(C)NC(=O)N(C)C[C@@H]1Oc2ccc(NS(=O)(=O)c3ccc(Cl)cc3)cc2CC(=O)N([C@@H](C)CO)C[C@H]1C	-2	x	3	0[16.7 µM]	u
COc1ccc(-c2c(C(=O)c3ccccc3)[nH]c(N)c2C(=O)NCCc2c[nH]c3ccccc23)cc1	x	x	x	x	31*
CN1CCCN=C1/C=C/c1cccs1	1	-7	x	x	74*
CN1CCN(C(=O)C[C@H]2C[C@H]3c4cc(NC(=O)C5CCOCC5)ccc4O[C@H]3[C@@H](CO)O2)CC1	0	x	-16	1[16.7 µM]	1
O=S(=O)(c1ccc(Cl)cc1)c1snnc1-c1ccccc1	-29	22	42*	-13	x
C[C@@H]1CN([C@H](C)CO)C(=O)c2cc(N(C)C)ccc2O[C@@H](C)CCCCO[C@@H]1CN(C)S(=O)(=O)c1cccs1	-31	x	12	-2[16.7 µM]	-7
C[C@@H]1CN([C@H](C)CO)C(=O)Cc2cc(NC(=O)CCN3CCOCC3)ccc2O[C@H]1CN(C)C(=O)Nc1ccc(C(F)(F)F)cc1	8	x	9	3[16.7 µM]	2
CCN1CCN(c2ccc(S(=O)(=O)N3CCCCC3)cc2NC(=O)c2cccc(C)c2)CC1	x	-15	x	x	1
COc1cccc(/C=C/C(=O)NNC(=O)CCN2CCN(Cc3ccccc3)CC2)c1	x	-11	-19	-14	0
CC(C(=O)NC(=O)NCc1ccccc1)N1C(=O)c2ccccc2C1=O (centres undefined)	96*	7	-1	-5	x
CCCNC(=O)Nc1ccc2c(c1)OC[C@@H](C)N(C(=O)c1ccccc1F)C[C@@H](C)[C@H](OC)CN(C)C2=O	6	x	-3	x	-7
Cc1nnc(NC(=O)CSc2ncc(-c3ccccc3)[nH]2)s1	20	-12	88*	8	0
C[C@@H]1CN([C@@H](C)CO)C(=O)Cc2cc(NC(=O)Nc3cccc4ccccc34)ccc2O[C@@H]1CN(C)S(=O)(=O)c1ccc(Cl)cc1	95*	x	-4	-9[16.7 µM]	8
CS(=O)(=O)N1CCSC1c1ccc(Br)cc1 (centres undefined)	7	-1	7	-5	0
OC[C@@H]1[C@@H](c2ccccc2)C2(CN(Cc3nccs3)C2)N1Cc1cccnc1	x	x	1	x	84*
COc1ccc(CN(C)C[C@@H]2Oc3ccc(NC(=O)C4CCCCC4)cc3C(=O)N([C@@H](C)CO)C[C@H]2C)cc1	15	x	3	0[16.7 µM]	1
CN1CCN(C(=O)C[C@@H]2CC[C@H]3[C@@H](COc4ccc(NC(=O)C5CCOCC5)cc4C(=O)N3C)O2)CC1	-5	x	x	x	-7
Cc1cc2c(c(=O)n1CCN(C)C)C(c1ccccc1Br)C(C#N)=C(N)O2 (centres undefined)	90*	-9	0	4	x
Cc1ccccc1-c1cnc(C(O)c2ccc(F)cc2C)[nH]1 (centres undefined)	10	x	1	17	5
Cc1noc(C)c1S(=O)(=O)Nc1ccc2c(c1)CC(=O)N([C@@H](C)CO)C[C@H](C)[C@@H](CN(C)C(=O)Nc1ccc(F)cc1)O2	-2	x	1	-1[16.7 µM]	-6
COc1ccc2c3c([nH]c2c1)[C@@H](CO)N(C(=O)Nc1ccc(F)cc1)CC31CCN(S(=O)(=O)c2ccccc2)CC1	x	x	-14	x	71*
SMILES	C2C12 statin	PvdQ acylase	PGC1a acetyl inh	miR122 inh	DENV2 CPE rescue
Cc1noc(C)c1S(=O)(=O)Nc1ccc2c(c1)C(=O)N([C@@H](C)CO)C[C@H](C)[C@@H](CN(C)C(=O)Nc1ccc3c(c1)OCO3)OCCCC[C@@H](C)O2	x	x	0	5[16.7 µM]	2
COc1cc(-c2cnc3c(NC(C)=O)cc(-c4ccccc4CN(C)C)cn23)cc(OC)c1OC	-8	x	-50	8	25*
C[C@@H]1CN([C@@H](C)CO)C(=O)Cc2cc(NC(=O)C3CC3)ccc2O[C@@H]1CN(C)Cc1ccc(-c2ccccc2)cc1	27	x	-6	-4[16.7 µM]	31*
O=C(O/N=C1\CCS(=O)(=O)c2sccc21)c1ccccc1	0	13	6	170*	x
N#Cc1ccc(-c2nnnn2-c2ccc3c(c2)OCO3)cc1	107*	-17	-3	-8	x
COc1cc(C(=O)NCc2cccc(Cl)c2)ccc1OCC(=O)N1CCOCC1	x	-1	x	x	115*
CCOc1ccc(N(CC(=O)Nc2cccc(C)c2)S(C)(=O)=O)cc1	8	0	-4	3	43*
CC1SCC(NC(=O)c2cccc(Cl)c2)CS1 (centres undefined)	x	u	-2	-1	4
O=C(C1CCCCC1)N1CC2(C1)[C@H](c1ccccc1)[C@@H](CO)N2CC1CCCC1	x	x	x	x	13
C[C@H](CO)N1C[C@H](C)[C@@H](CN(C)C(=O)C2CC2)OCc2cnnn2CCCC1=O	1	x	-10	1	49*!
C[C@H]1CN([C@@H](C)CO)C(=O)c2cccc(NC(=O)c3ccc(-c4nccs4)cc3)c2O[C@@H]1CN(C)Cc1ccc(-c2ccccc2)cc1	-10	x	0	-2[16.7 µM]	75*
Cc1noc(C)c1NC(=O)Nc1ccc2c(c1)C(=O)N([C@H](C)CO)C[C@@H](C)[C@H](CN(C)S(=O)(=O)c1cn(C)cn1)OCCCC[C@H](C)O2	x	x	-8	7[16.7 µM]	5
CCOC(=O)c1c(NC(=O)Cc2cccs2)sc(C(=O)NC2CCCCC2)c1C	78*	-17	4	-2	x
COc1cccc(CN2[C@H](CO)[C@H]3c4ccccc4N(C(=O)c4cccnc4)C[C@H]32)c1	-7	x	-4	-10[16.7 µM]	-7
C[C@@H]1CN([C@H](C)CO)S(=O)(=O)c2ccc(-c3ccncc3)cc2O[C@H]1CN(C)C(=O)CN(C)C	13	x	21	8[16.7 µM]	-6
Cc1ccccc1-n1cnnc1SCC(=O)Nc1cccnc1Cl	x	-11	1	x	x
CC(=Nc1ccccc1)C1=C(O)C(Cc2ccc(O)cc2)NC1=O (centres undefined)	x	1	x	x	14
COc1ccc(S(=O)(=O)N(C)C[C@H]2OCCCC[C@H](C)Oc3ccc(N(C)C)cc3C(=O)N([C@H](C)CO)C[C@@H]2C)cc1	0	x	1	-8	23*!
COc1cccc(S(=O)(=O)N2CCCCN3[C@H](CO)[C@H](c4ccc(-c5cccnc5)cc4)[C@H]3C2)c1	3	x	2	-2[16.7 µM]	-9
C[C@H]1CC[C@@]2(O[C@@H](CCO)C[C@H](O)[C@H]2O)O1	-3	18	-3	2	9
CCC(=O)N1[C@@H](CO)[C@@H]2c3ccccc3N(C(=O)NC(C)C)C[C@@H]21	5	x	-1	25[16.7 µM]	u
CN(C)CC(=O)Nc1ccc2c(c1)[C@H]1C[C@@H](CC(=O)NC3CCCCC3)O[C@@H](CO)[C@H]1O2	6	x	1	2[16.7 µM]	-1
COc1cc2c(cc1NC(=O)/C=C/c1ccc([N+](=O)[O-])cc1)oc1ccccc12	x	-27	-2	-6	39*
Cc1ccccc1NC(=O)c1cc2ccccc2o1	0	6	x	x	-5

Screening data from PubChem.
